Assay results published in PubChem BioAssay AID1159580 (chemical genetic matrix, 2015).
Among all 5,500 compounds or so, about 2,000 (36%) were called active. Inconclusive results (about 18%) are left out. Rule as the data show it: active = normalized growth mostly below about 0.91 (no sharp cut-off); inconclusive = no clear call, values can overlap the other calls; inactive = mostly above about 0.92. The list shows a part of the results.

Test: chemical genetic growth profiling, strain panel (AID 1159580);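 also: tested at 20 µM; growth read once vehicle control cultures reached saturation at 30 °C; 1 = growth at the plate median or of vehicle wells; lower values mean less growth of the strain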
Details: growth OD

Measured: normalized growth

CC(=O)NCCCCCC(=O)O
inactive: S. cerevisiae deletion strains, locus YJL187C, strain SWE1, stronger effect = lower value 1.01 | S. cerevisiae deletion strains, locus YJR043C, strain POL32, stronger effect = lower value 1.01 | S. cerevisiae deletion strains, locus YJR075W, strain HOC1, stronger effect = lower value 1.02 | S. cerevisiae deletion strains, locus YKL009W, strain mrt4, stronger effect = lower value 0.997 | S. cerevisiae deletion strains, locus YKL068W, stronger effect = lower value 0.994 | S. cerevisiae deletion strains, locus YKL085W, strain MDH1 (second series), stronger effect = lower value 0.989 | S. cerevisiae deletion strains, locus YKL085W, strain MDH1, stronger effect = lower value 0.989 | S. cerevisiae deletion strains, locus YKL160W, strain elf1, stronger effect = lower value 1.03 | S. cerevisiae deletion strains, locus YKL190W, strain CNB1, stronger effect = lower value 1.01 | S. cerevisiae deletion strains, locus YKR001C, strain vps1, stronger effect = lower value 1.01 | S. cerevisiae deletion strains, locus YKR026C, strain gcn3, stronger effect = lower value 0.963 | S. cerevisiae deletion strains, locus YKR091W, strain srl3, stronger effect = lower value 0.985 | S. cerevisiae deletion strains, locus YLL001W, strain dnm1, stronger effect = lower value 1.01 | S. cerevisiae deletion strains, locus YLL026W, stronger effect = lower value 1.01 | S. cerevisiae deletion strains, locus YLL041C, strain sdh2, stronger effect = lower value 0.994 | S. cerevisiae deletion strains, locus YLR027C, strain aat2, stronger effect = lower value 1.02 | S. cerevisiae deletion strains, locus YLR039C, strain RIC1, stronger effect = lower value 1.04 | S. cerevisiae deletion strains, locus YLR058C, strain SHM2, stronger effect = lower value 1.02 | S. cerevisiae deletion strains, locus YLR102C, strain apc9, stronger effect = lower value 0.989 | S. cerevisiae deletion strains, locus YLR221C, strain rsa3, stronger effect = lower value 1 | S. cerevisiae deletion strains, locus YLR258W, strain gsy2, stronger effect = lower value 0.992 | S. cerevisiae deletion strains, locus YLR262C, strain YPT6 (second series), stronger effect = lower value 1.02 | S. cerevisiae deletion strains, locus YLR262C, strain YPT6, stronger effect = lower value 1.07 | S. cerevisiae deletion strains, locus YLR268W, strain sec22, stronger effect = lower value 0.996 | S. cerevisiae deletion strains, locus YLR320W, strain mms22, stronger effect = lower value 1 | S. cerevisiae deletion strains, locus YLR330W, strain CHS5, stronger effect = lower value 1.01 | S. cerevisiae deletion strains, locus YLR342W, strain FKS1 (second series), stronger effect = lower value 1 | S. cerevisiae deletion strains, locus YLR342W, strain FKS1, stronger effect = lower value 0.982 | S. cerevisiae deletion strains, locus YLR357W, strain rsc2, stronger effect = lower value 1.01 | S. cerevisiae deletion strains, locus YLR370C, strain arc18, stronger effect = lower value 0.991 | S. cerevisiae deletion strains, locus YLR371W, strain rom2, stronger effect = lower value 0.983 | S. cerevisiae deletion strains, locus YLR384C, strain iki3, stronger effect = lower value 0.983 | S. cerevisiae deletion strains, locus YLR418C, strain cdc73, stronger effect = lower value 0.963 | S. cerevisiae deletion strains, locus YML016C, strain PPZ1, stronger effect = lower value 1.01 | S. cerevisiae deletion strains, locus YML032C, strain rad52, stronger effect = lower value 0.986 | S. cerevisiae deletion strains, locus YML120C, strain ndi1, stronger effect = lower value 1.01 | S. cerevisiae deletion strains, locus YML124C, strain tub3, stronger effect = lower value 0.989 | S. cerevisiae deletion strains, locus YMR058W, strain fet3, stronger effect = lower value 0.981 | S. cerevisiae deletion strains, locus YMR078C, strain ctf18, stronger effect = lower value 1 | S. cerevisiae deletion strains, locus YMR125W, strain sto1, stronger effect = lower value 0.986 | S. cerevisiae deletion strains, locus YMR129W, stronger effect = lower value 0.976 | S. cerevisiae deletion strains, locus YMR205C, strain PFK2, stronger effect = lower value 0.968 | S. cerevisiae deletion strains, locus YMR223W, strain ubp8, stronger effect = lower value 0.976 | S. cerevisiae deletion strains, locus YMR231W, strain pep5, stronger effect = lower value 0.978 | S. cerevisiae deletion strains, locus YMR307W, strain GAS1, stronger effect = lower value 1.01 | S. cerevisiae deletion strains, locus YNL067W, strain RPL9B, stronger effect = lower value 1.02 | S. cerevisiae deletion strains, locus YNL071W, strain lat1, stronger effect = lower value 0.989 | S. cerevisiae deletion strains, locus YNL209W, strain ssb2, stronger effect = lower value 0.994 | S. cerevisiae deletion strains, locus YNL233W, strain BNI4, stronger effect = lower value 1.03 | S. cerevisiae deletion strains, locus YNL248C, strain rpa49, stronger effect = lower value 1.01 | S. cerevisiae deletion strains, locus YNL250W, strain rad50, stronger effect = lower value 0.992 | S. cerevisiae deletion strains, locus YNL271C, strain bni1, stronger effect = lower value 0.971 | S. cerevisiae deletion strains, locus YNL298W, strain CLA4, stronger effect = lower value 0.986 | S. cerevisiae deletion strains, locus YNL307C, strain MCK1, stronger effect = lower value 0.988 | S. cerevisiae deletion strains, locus YNL322C, strain KRE1 (second series), stronger effect = lower value 0.995 | S. cerevisiae deletion strains, locus YNL322C, strain KRE1, stronger effect = lower value 1.01 | S. cerevisiae deletion strains, locus YNR049C, strain mso1, stronger effect = lower value 0.973 | S. cerevisiae deletion strains, locus YNR052C, strain pop2, stronger effect = lower value 0.995 | S. cerevisiae deletion strains, locus YOL006C, strain TOP1, stronger effect = lower value 1.09 | S. cerevisiae deletion strains, locus YOL012C, strain htz1 0.886 | S. cerevisiae deletion strains, locus YOL147C, strain pex11, stronger effect = lower value 0.988 | S. cerevisiae deletion strains, locus YOR001W, strain rrp6, stronger effect = lower value 1.04 | S. cerevisiae deletion strains, locus YOR061W, strain CKA2, stronger effect = lower value 1.02 | S. cerevisiae deletion strains, locus YOR069W, strain VPS5, stronger effect = lower value 1.01 | S. cerevisiae deletion strains, locus YOR070C, strain gyp1, stronger effect = lower value 0.994 | S. cerevisiae deletion strains, locus YOR080W, strain dia2, stronger effect = lower value 0.988 | S. cerevisiae deletion strains, locus YOR083W, strain WHI5, stronger effect = lower value 1.06 | S. cerevisiae deletion strains, locus YOR106W, strain vam3, stronger effect = lower value 1.01 | S. cerevisiae deletion strains, locus YOR136W, strain idh2, stronger effect = lower value 0.985 | S. cerevisiae deletion strains, locus YOR144C, strain elg1, stronger effect = lower value 0.978 | S. cerevisiae deletion strains, locus YOR184W, strain ser1, stronger effect = lower value 0.982 | S. cerevisiae deletion strains, locus YOR265W, strain rbl2, stronger effect = lower value 1.01 | S. cerevisiae deletion strains, locus YOR270C, strain vph1, stronger effect = lower value 0.968 | S. cerevisiae deletion strains, locus YOR290C, strain snf2, stronger effect = lower value 0.939 | S. cerevisiae deletion strains, locus YOR316C, strain cot1, stronger effect = lower value 0.987 | S. cerevisiae deletion strains, locus YPL051W, strain arl3, stronger effect = lower value 1.02 | S. cerevisiae deletion strains, locus YPL055C, strain LGE1, stronger effect = lower value 1.07 | S. cerevisiae deletion strains, locus YPL078C, strain atp4, stronger effect = lower value 1 | S. cerevisiae deletion strains, locus YPL106C, strain sse1, stronger effect = lower value 0.977 | S. cerevisiae deletion strains, locus YPL240C, strain hsp82, stronger effect = lower value 0.99 | S. cerevisiae deletion strains, locus YPR119W, strain clb2, stronger effect = lower value 0.993 | S. cerevisiae deletion strains, locus YPR141C, strain kar3, stronger effect = lower value 0.989 | S. cerevisiae deletion strains, locus YPR163C, strain tif3, stronger effect = lower value 0.98 | S. cerevisiae deletion strains, locus YPR167C, strain met16, stronger effect = lower value 0.977 | S. cerevisiae deletion strains, strain wtn01, stronger effect = lower value 0.976 | S. cerevisiae strains, strain wild type, stronger effect = lower value 1.01
